Hits are enriched below; roughly 4.8% of the tested compounds scored in any of these assays.
ssDAF12 agonist: S. stercoralis DAF-12 activation, primary screen; HEK293 ssDAF-12/GRIP1 lit1-tk-luc reporter, luminescence; % of 3 µM dafachronic acid response; activation, % at 6.8 µM; 370,000 tested, 1% active; AID 652126;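 active = activation above the mean over all tested compounds plus 3 SD, cut at about 0.9% in these data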
DAX1 inh-1: DAX1 (NR0B1) inhibition, primary screen; 370,000 tested, 1.1% active; HEK293T StAR-luciferase reporter, SF-1/DAX-1 repression relief; inhibition, % at 6.8 µM;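 active = inhibition above the mean over all tested compounds plus 3 SD, cut at about 3.6% in these data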;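 note: higher inhibition means more luminescence from relief of DAX-1 repression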
DAX1 inh-2: inhibitors of human orphan nuclear receptor DAX1 (NR0B1). 340,000 tested, 0.99% active. HEK293 Gal4-DAX1 luciferase reporter, luminescence. inhibition, % at 6.75 µM. P51843;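 active = inhibition above the mean over all tested compounds plus 3 SD, cut at about 4.2% in these data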;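 note: inhibition shows as a rise in luminescence from relieved DAX1 repression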
Target sequence (P51843 207-470 limits assumed): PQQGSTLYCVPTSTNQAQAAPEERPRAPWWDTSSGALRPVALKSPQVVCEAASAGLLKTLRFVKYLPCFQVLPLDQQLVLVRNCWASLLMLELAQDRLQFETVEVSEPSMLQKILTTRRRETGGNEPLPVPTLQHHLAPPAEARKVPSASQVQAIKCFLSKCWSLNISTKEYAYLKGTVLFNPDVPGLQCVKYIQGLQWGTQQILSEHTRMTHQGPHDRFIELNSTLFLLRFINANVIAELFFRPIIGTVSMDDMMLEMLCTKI
hgDAF-12 ag: activates the H. glycines DAF-12 receptor ligand-binding domain; AID 687014; activation, % at 6.8 µM; HEK293 GAL4-hgDAF12 UAS-luciferase reporter, agonist luminescence; normalized to butyrate control; 370,000 tested, 1.8% active;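 active = activation above a cutoff set at the mean of all screened compounds plus 3 SD, cut at about 10% in these data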
hcDAF12 agonist: H. contortus DAF-12 activation, primary screen; HEK293 hcDAF-12 lit1-tk-luc reporter, luminescence; 0% DMSO, 100% Δ7-dafachronic acid; activation, % at 6.8 µM; 370,000 tested, 1.4% active; AID 652067;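 active = activation above the mean of all tested compounds plus 3 SD, cut at about 5.5% in these data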
SMARCA2 act: SMARCA2 function activation, primary screen; AID 652017; MG213 cells, MMTV-luciferase reporter, dexamethasone, overnight; activation, % at 9.1 µM; 370,000 tested, 1% active; in the data active = activation above about 7.8%
A number is an active result; i = inactive; nt = no result shown.

SMILES | ssDAF12 agonist | DAX1 inh-1 | DAX1 inh-2 | hgDAF-12 ag | hcDAF12 agonist | SMARCA2 act
CSCCC(N=C(NS(=O)(=O)c1ccc(C)cc1)c1ccccc1)C(=O)O (configuration not stated) | i | i | 4.3 | i | i | i
O=C(CCCNC(=O)/C(=C/c1ccc(Br)cc1)NC(=O)c1ccccc1)OCc1ccccc1 | i | i | i | i | i | i
O=C(Nc1nnc(C2CCCO2)s1)c1cccs1 (configuration not stated) | i | i | i | i | i | i
Cc1sc(NC(=O)CSC2=NCCS2)nc1-c1ccccc1 | i | i | i | i | i | i
Cc1nc(N)[nH]c(=O)c1CCCNc1ccc(CCC2(CCl)OCCO2)cc1 | i | i | i | 13 | i | i
CC(C)NC(=O)CCS(=O)(=O)c1ccc(Br)s1 | i | i | i | i | i | i
O=C(CN1C(=O)CCSc2ccccc21)Nc1cccc(Cl)c1F | i | i | nt | i | i | i
Fc1ccc(-c2nc3c4ccccc4ccn3c2Cc2cccc(Cl)c2)cc1 | i | i | nt | i | 5.9 | i
O=C(NC1CCCC1)c1ccc2nc[nH]c2c1 | i | i | i | i | i | i
Cc1cc(C(=O)c2ccccc2)nc2ccccc12 | i | i | i | i | i | i
CCCOc1ccc(-c2nc(=S)[nH][nH]2)cc1 | i | i | 4.5 | i | i | i
CCc1ccccc1NC(=O)CSc1n[nH]c(C)c1[N+](=O)[O-] | i | i | 5.3 | i | i | i
CCC(c1nnc(SCC(=O)NCCc2ccc(OC)c(OC)c2)n1Cc1ccccc1)N(C)C (configuration not stated) | 1.2 | i | i | i | i | i
CSCCC(NC(=O)c1ccc(C(C)(C)C)cc1)C(=O)OCC(=O)N1CCCC1=O (configuration not stated) | i | i | i | i | i | i
COCCNc1oc(/C=C/c2ccccc2)nc1C#N | i | i | i | i | i | i
CC(C)(C)c1cc(NC(=O)c2c(F)cccc2Cl)n(-c2ccccc2)n1 | i | i | 4.5 | i | i | i
O=C(CNC(=O)c1ccccc1Cl)c1ccccc1 | i | i | i | 13 | i | i
CC1C(=O)Nc2ccccc2N1C(=O)c1ccc(F)cc1 (configuration not stated) | i | i | i | i | i | i
O=C(C[n+]1cccc2ccccc21)c1ccc([N+](=O)[O-])cc1 | 1.3 | i | i | i | i | i
CCC(=O)Nc1ccc(NC(=O)c2ccccn2)cn1 | i | i | i | 12 | i | i
CC(C)c1ccccc1NC(=S)NCc1ccccc1F | i | i | i | i | i | i
COc1ccc(Cc2nc3ccc(C(=O)N4CCC(C(N)=O)CC4)cc3o2)cc1 | i | i | i | i | i | i
Cc1cc(C)cc(NC(=O)C(Sc2ncnc3ccccc23)c2ccccc2)c1 (configuration not stated) | i | i | i | i | 6.4 | i
COCc1cc(C)n(CC(=O)N/N=C/c2ccc(-c3ccc(Cl)c(C(=O)O)c3)o2)c(=O)c1C#N | 0.9 | i | i | i | i | i
CC(=O)c1ccc(Nc2cnn(C34CC5CC(CC(CC(=O)O)(C5)C3)C4)c(=O)c2Cl)cc1 | i | i | 5.4 | i | i | i
SMILES | ssDAF12 agonist | DAX1 inh-1 | DAX1 inh-2 | hgDAF-12 ag | hcDAF12 agonist | SMARCA2 act
COCCCN1C(=O)C(=O)/C(=C(/O)c2ccc(OCC(C)C)cc2C)C1c1cccnc1 (configuration not stated) | i | i | i | i | i | i
COc1ccc(-c2nc(CC(=O)O)cs2)cc1 | i | i | i | i | i | i
CC(=O)n1nc(-c2ccco2)nc1N | i | i | i | i | i | i
CC(C)c1nnc(NC(=O)c2sc3ccccc3c2Cl)s1 | i | i | i | i | 5.9 | i
Cc1nc(NC(=O)C2CC2)sc1C(=O)N(C)C | i | i | i | i | i | i
CCOc1ncccc1C(=O)Nc1nnc(C)s1 | i | i | i | i | i | i
Cc1nn(-c2ccccc2)c2sc(C(=O)N3CCOCC3)cc12 | 1.3 | i | i | i | 6.5 | i
CN=c1sc2ccccc2n1CC(O)COc1ccccc1 (configuration not stated) | i | i | i | i | i | i
COc1ccc(-c2csc(Nc3ccccc3)[n+]2Cc2ccccc2)cc1 | 0.9 | i | i | i | i | i
O=C(Nc1cccc(Cl)c1Cl)c1csc([C@@H]2O[C@H](CO)[C@@H](O)[C@H]2O)n1 | i | i | nt | i | i | i
COc1ccc(-c2cc3nc(CCl)[nH]c(=O)c3s2)cc1 | i | i | i | 12 | 5.9 | i
Clc1cccc(Oc2ncc(CN3CCOCC3)s2)c1 | i | i | i | i | i | 7.9
O=C1N=C(N2CCCCC2)S/C1=C\c1ccccc1F | i | i | 4.3 | i | i | i
O=C(/C=C/c1ccc2c(c1)OCCCO2)c1ccc2ccccc2c1O | i | i | i | i | i | i
Cc1nc2ccccc2c(=O)n1NC(=O)c1ccc(Cl)c(Cl)c1 | i | i | i | i | i | i
COc1cccc2cc(-c3nnc(-c4ccccc4)o3)c(=O)oc12 | i | i | i | 11 | i | i
CCn1c(=NC(=O)COc2ccccc2)sc2cccc(F)c21 | i | i | i | i | i | i
CCCSc1nnc(CSc2ncccn2)n1C | i | i | i | i | 5.9 | i
COC(=O)C1C(=O)c2c([nH]c(C(=O)OCCOC(C)C)c2C)CC1C (configuration not stated) | i | i | nt | i | i | i
Cc1cc(NC(=O)CC(C)(C)C)nc2c1c(=O)oc1ccccc12 | i | i | i | i | 6.3 | i
CCOC(=O)/C(=C/c1ccccc1)NC(=O)c1ccco1 | i | i | 4.9 | i | i | i
CN(C(=O)/C=C/c1ccccc1)C1CCS(=O)(=O)C1 (configuration not stated) | i | i | i | i | i | i
O=C(O)/C(=C\c1ccc(-c2ccccc2[N+](=O)[O-])o1)c1ccccc1 | 0.9 | i | i | i | 5.7 | i
C[N+]1(C)[C@H]2CC[C@H]1CC(OC(=O)C(O)c1ccccc1)C2 (some centres not stated) | i | i | nt | i | i | i
CCc1nc(N2CCN(C(=O)CCl)CC2)c2c3c(sc2n1)CC(C)CC3 (configuration not stated) | i | i | 4.4 | i | i | i
O=C(Cc1c[nH]c2ccccc12)Nc1ccc(Nc2ccncc2)cc1 | i | i | nt | i | 6.0 | i
CCc1ccc(CN(C)CCc2ccccn2)cc1 | i | i | i | i | i | i
